Laboratory results: PubChem BioAssay
Results filed as inconclusive are left out. The source made the active and inactive calls.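 How the source made its calls, unless noted: active means growth inhibition above 25% in both replicates, a cutoff set 3 SD above the mean; inconclusive means above 25% in only one replicate; inactive means the rest.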

Assays:
[1] = target: Pantothenate synthetase (Mycobacterium tuberculosis (strain ATCC 25618 / H37Rv)) (UniProt P9WIL5); assay: Coupled enzyme confirmation of inhibitors against recombinant Mtb PanC (AID 375; call rule not given here;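 further: 0% = full reaction with vehicle and 100% = no enzyme background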); settings: coupled enzyme assay; at 10 µM, stronger effect = higher value
Sequence of Pantothenate synthetase (Mycobacterium tuberculosis (strain ATCC 25618 / H37Rv)) (P9WIL5 whole entry, looked up): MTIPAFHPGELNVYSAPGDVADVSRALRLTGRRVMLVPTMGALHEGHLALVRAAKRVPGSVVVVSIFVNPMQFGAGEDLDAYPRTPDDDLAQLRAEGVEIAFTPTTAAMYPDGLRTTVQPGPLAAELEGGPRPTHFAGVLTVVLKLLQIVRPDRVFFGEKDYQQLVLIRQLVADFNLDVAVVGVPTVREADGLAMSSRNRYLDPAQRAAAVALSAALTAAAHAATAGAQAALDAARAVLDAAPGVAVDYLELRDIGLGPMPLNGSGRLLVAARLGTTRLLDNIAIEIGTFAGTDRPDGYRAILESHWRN

[2] = Her2 expression decrease, cell viability multiplex – SKBR3 breast tumor cells, AlphaScreen, ATP viability, primary screen (AID 461;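 active means Her2 level under about 52% in both replicate screens, with viability over 70% of control, limit read from the data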;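 on Her2 level: lower value means less Her2 protein in the cells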;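 on viability: percent of carrier control wells set as 100% viability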); settings: SKBR3 Her2 protein level, 18-24 h, measured here: SKBR3 viability, ATP luminescence, at 10 µM
[3] = target: Receptor tyrosine-protein kinase erbB-2 (Homo sapiens) (UniProt P04626); assay: as above; settings: 18-24 h, at 10 µM, stronger effect = lower value
Sequence of Receptor tyrosine-protein kinase erbB-2 (Homo sapiens) (P04626 whole entry, looked up): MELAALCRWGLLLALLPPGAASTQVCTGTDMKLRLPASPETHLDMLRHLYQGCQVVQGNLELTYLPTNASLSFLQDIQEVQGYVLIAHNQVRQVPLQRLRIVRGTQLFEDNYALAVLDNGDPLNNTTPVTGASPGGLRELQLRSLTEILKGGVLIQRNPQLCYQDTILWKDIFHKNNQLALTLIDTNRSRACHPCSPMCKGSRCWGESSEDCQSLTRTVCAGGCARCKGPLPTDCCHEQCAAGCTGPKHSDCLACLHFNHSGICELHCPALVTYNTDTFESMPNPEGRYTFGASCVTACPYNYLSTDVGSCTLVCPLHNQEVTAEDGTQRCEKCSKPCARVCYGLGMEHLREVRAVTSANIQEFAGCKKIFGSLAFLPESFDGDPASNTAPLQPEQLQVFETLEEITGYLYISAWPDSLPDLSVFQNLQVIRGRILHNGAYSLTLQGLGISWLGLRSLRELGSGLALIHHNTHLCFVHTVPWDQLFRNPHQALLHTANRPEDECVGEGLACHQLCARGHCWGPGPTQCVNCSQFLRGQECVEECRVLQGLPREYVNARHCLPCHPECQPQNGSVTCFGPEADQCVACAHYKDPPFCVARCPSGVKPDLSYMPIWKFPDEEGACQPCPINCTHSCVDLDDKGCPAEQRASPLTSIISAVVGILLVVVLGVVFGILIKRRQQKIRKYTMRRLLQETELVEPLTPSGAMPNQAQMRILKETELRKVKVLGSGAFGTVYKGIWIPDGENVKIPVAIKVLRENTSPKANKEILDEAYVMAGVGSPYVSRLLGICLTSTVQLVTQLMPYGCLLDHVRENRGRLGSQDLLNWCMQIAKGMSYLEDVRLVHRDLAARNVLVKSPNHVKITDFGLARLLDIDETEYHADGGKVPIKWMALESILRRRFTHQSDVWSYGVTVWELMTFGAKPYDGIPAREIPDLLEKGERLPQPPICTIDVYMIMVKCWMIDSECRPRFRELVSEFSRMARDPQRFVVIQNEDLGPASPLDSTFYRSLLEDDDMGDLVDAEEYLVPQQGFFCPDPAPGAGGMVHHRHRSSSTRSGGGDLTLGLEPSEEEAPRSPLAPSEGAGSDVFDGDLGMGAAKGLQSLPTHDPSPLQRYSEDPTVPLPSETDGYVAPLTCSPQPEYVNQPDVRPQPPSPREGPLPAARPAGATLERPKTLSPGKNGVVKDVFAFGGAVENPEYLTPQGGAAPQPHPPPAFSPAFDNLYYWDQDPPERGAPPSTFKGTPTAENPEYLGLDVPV

[4] = reduced viability of SK-BR-3 breast cancer cells – cell-based, 24 h, human, pilot screen (AID 572;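 active means viability at or below 10% of carrier control in both of two separate runs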;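 further: compound exposure lasted between 18 and 24 h rather than exactly 24 h; 100% = carrier-treated control wells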); settings: SK-BR-3 viability, CellTiter-Glo luminescence, at 10 µM, stronger effect = lower value
[5] = HUVEC growth inhibition – cell-based, human, primary screen (AID 575;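 active means viability at or below 30% in both replicate assays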;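 further: 100% = median of untreated cell wells with 0.1% DMSO on each plate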); settings: HUVEC proliferation, CellTiter-Glo luminescence, 72 h; at 10 µM; stronger effect = lower value
[6] = H69AR cell proliferation blockers – human, duplicate replicates, primary screen (AID 580;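 active means viability at or under a set limit in both replicates, limit being median viability minus 3 SD, cut at about 48% in these data, passing the limit was not always enough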;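 further: 100% = mean luminescence of untreated wells and 0% = no signal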); settings: H69AR lung tumor cells viability, ATP luminescence, 72 h; at 10 µM; stronger effect = lower value
[7] = MRP1 drug-resistance reversers in H69AR cells – cell-based, doxorubicin co-treatment, pilot screen (AID 601;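 active means viability loss from added drug above about 55%, and viability with drug at most 40%, in both replicates, limit read from the data, passing the limit was not always enough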); settings: CellTiter-Glo, 72 h, at 10 µM; for differential viability (reversal): stronger effect = higher value
[8] = yeast transport mutant growth inhibition pilot in 384-well plates, post-Golgi transport modulator project (AID 636; in the data active means inhibition above about 31%); settings: absorbance 615 nm, about 18 h, stronger effect = higher value
[9] = growth suppression of yeast trafficking mutant, preliminary HTS, modulators of trafficking downstream of Golgi apparatus project, 1536-format plate, OD 615 nm (AID 637; in the data active means inhibition above about 30%); settings: yeast transport mutant growth, absorbance 615 nm, 18 h; stronger effect = higher value
[10] = S. cerevisiae growth inhibition in permissive medium (OD615), pilot counter-assay for S. cerevisiae lifespan shortening project, permissive growth control (AID 705); settings: OD615, 24 h, at 10 µM, stronger effect = higher value
[11] = S. cerevisiae growth inhibition in restrictive medium, OD615, pilot screen, restrictive growth control, yeast lifespan reduction project (AID 706;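 active means growth inhibition above a set limit, 3 SD over mean compound inhibition, in both replicates, cut at about 43% in these data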;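 further: modified DeaD lifespan yeast strain shifted to restrictive glucose medium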); settings: OD615, 48 h, at 10 µM, stronger effect = higher value
[12] = doxorubicin toxicity protection in MRP-1 cells – H69AR cells, CellTiter-Glo, duplicate, MRP-1 activator project, pilot screen (AID 807;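 active means viability increase at or above a cutoff of the median across tested compounds plus 3 SD, cut at about 8.5% in these data, passing the limit was not always enough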;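 further: compound pretreatment 18-22 h then 72 h combined with doxorubicin; 0% = doxorubicin alone and 100% = vehicle without doxorubicin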); settings: H69AR viability with doxorubicin, CellTiter-Glo luminescence; at 10 µM; stronger effect = higher value
[13] = viability of HCT116 without oncogenic beta-catenin – human colon tumor cells, pilot screen (AID 823;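 active means cell viability at or below a set limit in both duplicate runs, the limit being the all-compound median minus 4 SD, cut at about 23% in these data, passing the limit was not always enough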;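 further: 0% = wells killed by 20 µM Hyamine and 100% = untreated DMSO cell wells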); settings: HCT116 beta-catenin knockout viability, CellTiter-Glo, 60 h; at 10 µM; stronger effect = lower value
[14] = viability of PTEN-null HCT116 cells – cell-based, HCT116 clonal line, CellTiter-Glo, pilot screen (AID 824;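 active means viability at or below 27.92% in each of two runs, the all-compound median minus 4 SD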;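 further: 0% = 20 µM Hyamine control and 100% = vehicle cell control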); settings: HCT116 PTEN-deleted viability, 60 h, at 10 µM, stronger effect = lower value
[15] = RAM pathway blockade in budding yeast – dse1pr::URA3 reporter, 5-FOA selection, pilot screen (AID 869;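 active means inhibition over a set limit, the all-compound mean plus 3 SD, in both replicate runs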;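 further: 0% = DMSO wells with no growth and 100% = 10 µM 1-NA-PP1 with full growth; RAM network block rescues cells from 5-FOA so hits raise OD615 growth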); settings: S. cerevisiae dse1pr::URA3 5-FOA growth, OD615, 2 d, at 10 µM, stronger effect = higher value
[16] = RAM signaling pathway blockade in yeast – S. cerevisiae, Pdr1DBD-CYC8 efflux-inhibited sensitized strain, primary screen (AID 1298;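 active means RAM network inhibition above 8.4% in each of two replicates, 3 SD over the compound average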;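 further: 0% = DMSO untreated cells without growth and 100% = 10 µM 1-NA-PP1 full growth; higher means more yeast growth rescued from 5-FOA killing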); settings: S. cerevisiae cbk1-as DSE1-URA3 strain, 5-FOA growth OD615, 2 d; at 50 µM; stronger effect = higher value
[17] = H69AR cells + 2 uM doxorubicin, measured here: viability with 2 uM doxorubicin, stronger effect = lower value
[18] = H69AR cells, compound alone cytotoxicity

With `CN1CCN(c2nc3ccccc3c(=O)n2-c2ccccc2)CC1` the inhibition [1] was 0% (inactive), the viability [2] was 98.5% and the Her2 level [3] was 104% (inactive). The viability [4] was 98.5% (inactive), the viability [5] was 79.9% (inactive) and the viability [6] was 86.3% (inactive). The differential viability (reversal) ([7]; H69AR cells + 2 uM doxorubicin) was -3.29% (inactive), the viability [7, 17] was 89.6% and the viability [7, 18] was 86.3%. For the same compound, the inhibition [8] was 0.64% (inactive), the inhibition [9] was -1.17% (inactive) and the growth inhibition [10] was -13.4% (inactive). For the same compound, the growth inhibition [11] was -1.59% (inactive), the viability increase [12] was -2.67% (inactive) and the viability [13] was 98.1% (inactive). The viability [14] was 99.3% (inactive), the inhibition [15] was 2.02% (inactive) and the RAM network inhibition [16] was 1.34% (inactive).
For `CC(=O)Nc1ccc(OC(=O)c2ccccc2N)cc1`, the inhibition [1] was 0% (inactive), the viability [2] was 100% and the Her2 level [3] was 118% (inactive). For the same compound, the viability [4] was 100% (inactive), the viability [5] was 93.5% (inactive) and the viability [6] was 99.3% (inactive). The differential viability (reversal) ([7]; H69AR cells + 2 uM doxorubicin) was 9.29% (inactive), the viability [7, 17] was 90.1% and the viability [7, 18] was 99.3%. For the same compound, the inhibition [8] was -0.13% (inactive), the inhibition [9] was -9.5% (inactive) and the growth inhibition [10] was -7.19% (inactive). The growth inhibition [11] was -9.05% (inactive), the viability increase [12] was 1.42% (inactive) and the viability [13] was 107% (inactive). The viability [14] was 102% (inactive), the inhibition [15] was 1.02% (inactive) and the RAM network inhibition [16] was 0.27% (inactive).
For `CC1=CC(=C2C(=O)NC(=O)NC2=O)C=C(C(F)(F)F)N1C(C)C`, the growth inhibition [10] was -13.5% (inactive), the growth inhibition [11] was -9.69% (inactive) and the viability increase [12] was -1.79% (inactive). The viability [13] was 92.5% (inactive), the viability [14] was 91.3% (inactive) and the inhibition [15] was 2.69% (inactive). The RAM network inhibition [16] was 0.05% (inactive).
With `CCc1ccc(OCCCN=C(C)c2c(O)n(C)c(=O)n(C)c2=O)cc1` the inhibition [1] was 0% (inactive), the viability [2] was 92% and the Her2 level [3] was 85.5% (inactive). For the same compound, the viability [4] was 92% (inactive), the viability [5] was 77.7% (inactive) and the viability [6] was 85.1% (inactive). For the same compound, the differential viability (reversal) ([7]; H69AR cells + 2 uM doxorubicin) was 1.31% (inactive), the viability [7, 17] was 83.8% and the viability [7, 18] was 85.1%. The inhibition [8] was -1.95% (inactive), the inhibition [9] was 1.83% (inactive) and the growth inhibition [10] was -6.49% (inactive). The growth inhibition [11] was -4.79% (inactive), the viability increase [12] was 0.23% (inactive) and the viability [13] was 77.3% (inactive). For the same compound, the viability [14] was 80.8% (inactive), the inhibition [15] was 0.12% (inactive) and the RAM network inhibition [16] was -0.72% (inactive).
